Test results from PubChem BioAssay AID651690 (Sanford-Burnham Center for Chemical Genomics, 2012).
The list shows a part of the results. Values without a mark were called inactive. Active and inactive are the calls of the source. Rule as the data show it: active = inhibition mostly above about 32% (no sharp cut-off); inactive = mostly below about 29%.

target: Sentrin-specific protease 1 (Homo sapiens) (UniProt Q9P0U3); experiment: SENP1 SUMO protease blockers by rate readout – biochemical, kinetic FRET, single concentration, confirmation (AID 651690); settings: recombinant SENP1, CyPet-SUMO1-YPet FRET kinetic cleavage; at 10 µM; stronger effect = higher value;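 also: 0% = DMSO with enzyme and 100% = no enzyme substrate only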
Sequence (Q9P0U3 419-644 limits assumed): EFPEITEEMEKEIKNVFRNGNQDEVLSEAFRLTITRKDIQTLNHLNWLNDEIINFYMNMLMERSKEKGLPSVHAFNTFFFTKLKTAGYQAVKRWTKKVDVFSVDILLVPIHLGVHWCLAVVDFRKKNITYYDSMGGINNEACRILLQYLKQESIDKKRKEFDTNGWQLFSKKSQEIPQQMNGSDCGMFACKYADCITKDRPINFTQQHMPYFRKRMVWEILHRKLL

Point of comparison: COc1ccc(OC)c(C2C3=C(N=c4s/c(=C\c5cccc(O)c5)c(=O)n42)c2ccccc2CC3)c1 (stereo unspecified), inhibition 19.3%. Against it:
- COc1ccc(N2C(=O)C3C(C2=O)C(C(=O)c2ccccc2)N2CCCC32)cc1 (stereo unspecified) — higher, 23.7%
- Cn1c(-c2sc3cc(C(F)(F)F)cnc3c2-c2ccccc2)n[nH]c1=S — lower, 11.8%
- CCOC(=O)C1CCN(c2ncnc3c2c(-c2ccccc2)cn3-c2ccc(C)cc2)CC1 — lower, 10.2%
- Fc1cccc(Cc2c(-c3cccc(Cl)c3)nc3ccc(Br)cn23)c1 — lower, 3.67%
- O=C(NC(=O)c1ccccc1)Nc1ccccc1O — lower, -0.175%
- Cc1cc(C(=O)N/N=C/c2ccc(N3CCOCC3)cc2)c(C)o1 — lower, 17.6%
- O=C1/C(=C/c2coc3ccc(O)cc3c2=O)SC(=S)N1c1ccccc1 — lower, -0.025%
- Cc1ccc(C(=O)N/N=C\c2cc(Br)c(Br)o2)cn1 — lower, 14.5%
- O=C1CC[C@@H]2CC3(C[C@@H]4CCN1[C@H]24)Nc1cc([N+](=O)[O-])ccc1NC3=NC1CCCCC1 (stereo partly specified) — lower, 2.83%
- c1coc(-c2nc3nc4ccccc4n3nc2-c2ccco2)c1 — lower, 13.5%
- O=[N+]([O-])c1ccc(N=NNc2ccc([N+](=O)[O-])cc2)cc1 — lower, 11.6%
- Cc1cccc(C)c1Nc1c(-c2ccccc2O)nc2ncccn12 — lower, 8.55%
- N/C(=N\OC(=O)N1c2ccccc2Sc2ccccc21)c1ccc(Br)cc1 — lower, 0.1%
- CCN(CC)S(=O)(=O)c1cc([N+](=O)[O-])ccc1N=Nc1c(O)n(C)c2ccccc12 — lower, -1.62%

With COc1cc(/C=C2\CCCc3c2nc2ccccc2c3C(=O)O)cc(Cl)c1O the inhibition was 63.6% (active).
CC(=O)c1cccc(-c2cnc3c(NC=O)cc(-c4ccc(N(C)C)cc4)cn23)c1 was tested, and the inhibition was 48.5% (active).
In the case of Cc1ccc2c(c1)nnc1nnc(SCC(=O)O)n12, the inhibition is reported as 46.3% (active).
With O=C1C=C(c2cccc(Cl)c2O)C[C@@H](c2ccc(F)cc2)C1 the inhibition was 74.6% (active).
With CCCCCn1nnnc1-c1nc2cc3ccccc3cc2[nH]c1=O the inhibition was 56.7% (active).
For O=C(CCN1C(=O)/C(=C/c2cccs2)SC1=S)NNC(=O)c1cccc(O)c1, the inhibition was 44.5% (active).
